Measured values reported in PubChem BioAssay (NCATS).
Records with an inconclusive call do not appear. Active and inactive are the calls of the source. The call rests on the fitted dose curve; in most records, active means well fitted curve in the direction sought with a large enough effect; inconclusive means small, poorly fitted or top-dose-only effect, or another doubt; inactive means no such curve, though single readings can be large; an effect the other way counts as inactive or inconclusive.

How the values were obtained:
[1] = Quantitative High-Throughput drug screen in 47 multiple myeloma cell lines against the NCATS MIPE library collection: INA6_PLB cell viability assay (AID 1918965; further: nearly all actives have a fitted effect of over 55% in size)
Procedure, shortened: (§1)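 Approved and investigational drugs from MIPE 4.0 were added by pin tool to 500 cells per well. After 48 hours at 37C, ATP-based CellTiter-Glo luminescence indicated remaining viability.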

[2] = Quantitative High-Throughput drug screen in 47 multiple myeloma cell lines against the NCATS MIPE library collection: JJN3_DSMZ cell viability assay (AID 1918966; further: nearly all actives have a fitted effect of over 50% in size)
Procedure, shortened: (§2)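 Relative luminescence from CellTiter-Glo served as the viability signal, referenced to DMSO-treated (100%) and cell-free medium (0%) controls. Treatment lasted 48 hours at 37C with 500 cells per well.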

[3] = Quantitative High-Throughput drug screen in 47 multiple myeloma cell lines against the NCATS MIPE library collection: H1112_PLB cell viability assay (AID 1918967; further: nearly all actives have a fitted effect of over 30% in size)
Procedure, shortened: as §2

[4] = Quantitative High-Throughput drug screen in 47 multiple myeloma cell lines against the NCATS MIPE library collection: Karpas25_ECACC cell viability assay (AID 1918968; further: nearly all actives have a fitted effect of over 35% in size)
Procedure, shortened: as §2

[5] = Quantitative High-Throughput drug screen in 47 multiple myeloma cell lines against the NCATS MIPE library collection: KMS27_JCRB cell viability assay (AID 1918970); settings: KMS27 myeloma cells, CellTiter-Glo ATP viability, 48 h; viability (% of DMSO): at 45.8 µM (top of the series); further: nearly all actives have a fitted effect of over 30% in size
Procedure, shortened: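 Each line is seeded at 500 cells per well and treated with library compounds for 48 hours under 37 °C, 5% CO2. CellTiter-Glo is then added for 5 min at room temperature before median relative luminescence is recorded.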

[6] = Quantitative High-Throughput drug screen in 47 multiple myeloma cell lines against the NCATS MIPE library collection: KMS12BM_JCRB cell viability assay (AID 1918971); further: nearly all actives have a fitted effect of over 35% in size
Procedure, shortened: (§3)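 Myeloma cell lines, 500 cells per well, exposed to MIPE 4.0 library compounds for 48 h at 37C, 5% CO2. Viability from ATP by CellTiter-Glo luminescence; normalised to DMSO (100%) and media-only (0%) wells.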

[7] = Quantitative High-Throughput drug screen in 47 multiple myeloma cell lines against the NCATS MIPE library collection: KMS21BM_JCRB cell viability assay (AID 1918974); settings: ATP luminescence, 48 h; viability: at 45.8 µM (top of the series)
Procedure, shortened: as §2

[8] = Quantitative High-Throughput drug screen in 47 multiple myeloma cell lines against the NCATS MIPE library collection: NCIH929_DSMZ cell viability assay (AID 1918978); further: nearly all actives have a fitted effect of over 35% in size
Procedure, shortened: (§4)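 MIPE 4.0 approved/investigational drugs; 500 cells/well; 48 h 37 °C humidified 5% CO2; CTG luminescence readout; DMSO = 100%, media = 0% viability.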

[9] = Quantitative High-Throughput drug screen in 47 multiple myeloma cell lines against the NCATS MIPE library collection: OCIMY1_PLB cell viability assay (AID 1918979); further: nearly all actives have a fitted effect of over 35% in size
Procedure, shortened: as §4

[10] = Quantitative High-Throughput drug screen in 47 multiple myeloma cell lines against the NCATS MIPE library collection: MM1S_ATCC cell viability assay (AID 1918980); further: nearly all actives have a fitted effect of over 45% in size
Procedure, shortened: as §4

[11] = Quantitative High-Throughput drug screen in 47 multiple myeloma cell lines against the NCATS MIPE library collection: KMS12PE_JCRB cell viability assay (AID 1918972); further: nearly all actives have a fitted effect of over 30% in size
Procedure, shortened: as §1

[12] = Quantitative High-Throughput drug screen in 47 multiple myeloma cell lines against the NCATS MIPE library collection: KMS26_JCRB cell viability assay (AID 1918975); further: nearly all actives have a fitted effect of over 45% in size
Procedure, shortened: as §3

[13] = Quantitative High-Throughput drug screen in 47 multiple myeloma cell lines against the NCATS MIPE library collection: MMM1_PLB cell viability assay (AID 1918976); further: nearly all actives have a fitted effect of over 35% in size
Procedure, shortened: as §4

[14] = Quantitative High-Throughput drug screen in 47 multiple myeloma cell lines against the NCATS MIPE library collection: MOLP8_DSMZ cell viability assay (AID 1918977); further: nearly all actives have a fitted effect of over 45% in size
Procedure, shortened: as §4

[15] = Quantitative High-Throughput drug screen in 47 multiple myeloma cell lines against the NCATS MIPE library collection: MM1R_ATCC cell viability assay (AID 1918981); further: nearly all actives have a fitted effect of over 35% in size
Procedure, shortened: as §4

[16] = Quantitative High-Throughput drug screen in 47 multiple myeloma cell lines against the NCATS MIPE library collection: LP1_DSMZ cell viability assay (AID 1918982); further: nearly all actives have a fitted effect of over 35% in size
Procedure, shortened: as §4

[17] = Quantitative High-Throughput drug screen in 47 multiple myeloma cell lines against the NCATS MIPE library collection: KMS28PE_JCRB cell viability assay (AID 1918983); further: nearly all actives have a fitted effect of over 35% in size
Procedure, shortened: as §4

[18] = Quantitative High-Throughput drug screen in 47 multiple myeloma cell lines against the NCATS MIPE library collection: L363_DSMZ cell viability assay (AID 1918984); further: nearly all actives have a fitted effect of over 40% in size
Procedure, shortened: as §4

[19] = Quantitative High-Throughput drug screen in 47 multiple myeloma cell lines against the NCATS MIPE library collection: KMS34_JCRB cell viability assay (AID 1918985); further: nearly all actives have a fitted effect of over 40% in size
Procedure, shortened: as §4

[20] = Quantitative High-Throughput drug screen in 47 multiple myeloma cell lines against the NCATS MIPE library collection: KMS20_JCRB cell viability assay (AID 1918973); further: nearly all actives have a fitted effect of over 45% in size
Procedure, shortened: as §2
Potency means the concentration at half of the fitted maximal effect.

Row | SMILES | Potency [1] | Potency [2] | Potency [3] | Potency [4] | Potency [5] | Potency [6] | Potency [7] | Potency [8] | Potency [9] | Potency [10] | Potency [11] | Potency [12] | Potency [13] | Potency [14] | Potency [15] | Potency [16] | Potency [17] | Potency [18] | Potency [19] | Potency [20]
1 | O=C(O)c1ccc(Nc2ncc3c(n2)-c2ccc(Cl)cc2C(c2c(F)cccc2F)=NC3)cc1 | 1870 nM (active) | 3720 nM (active) | 16600 nM (active) | 14800 nM (active) | inactive | 296 nM (active) | 743 nM (active) | 4180 nM (active) | inactive | 18700 nM (active) |  |  |  |  |  |  |  |  |  | 
2 | CC(C)N1[N]C(=C2C=c3cc(O)ccc3=N2)c2c(N)ncnc21 | 1180 nM (active) | 209 nM (active) | 4180 nM (active) | 235 nM (active) | 209 nM (active) | 166 nM (active) | 2090 nM (active) | 59 nM (active) |  | 469 nM (active) | 2350 nM (active) | 1180 nM (active) | 83.3 nM (active) | 83.3 nM (active) | 418 nM (active) | 2.6 nM (active) | 209 nM (active) | 59 nM (active) | 296 nM (active) | 
3 | O=C(c1ccc(F)cc1)N1CCC[C@H](c2nc(-c3ccc(F)cc3)no2)C1 | inactive | inactive | inactive | inactive | inactive |  |  | inactive | inactive |  | inactive | inactive |  |  | inactive | inactive | inactive | inactive | inactive | 
4 | Cc1[nH]c(C=C2C(=O)Nc3ccccc32)c(C)c1CCC(=O)O | 3720 nM (active) | 18700 nM (active) | 4180 nM (active) | 10500 nM (active) | 5900 nM (active) | 5900 nM (active) | 11800 nM (active) | 7430 nM (active) |  | 83.3 nM (active) | 9350 nM (active) |  |  |  | 526 nM (active) |  |  | 9350 nM (active) |  | 
5 | O=c1[nH]c(=O)n([C@H]2C[C@@H](O)[C@@H](CO)O2)cc1C=CBr | inactive | inactive | inactive | inactive | inactive |  |  |  |  |  | inactive |  |  |  |  | inactive | inactive | inactive | inactive | inactive
6 | CCN(CC)CCNC(=O)c1c(C)[nH]c(C=C2C(=O)Nc3ccc(F)cc32)c1C | 1210 nM (active) | 6050 nM (active) | 6790 nM (active) | 1360 nM (active) | 1360 nM (active) |  | 762 nM (active) | 960 nM (active) | 13600 nM (active) | 4810 nM (active) | 1360 nM (active) | 17100 nM (active) | 6790 nM (active) |  | 3030 nM (active) |  | 5400 nM (active) | 540 nM (active) |  | 855 nM (active)
7 | O=C(C=Cc1ccc(CN(CCO)CCc2c[nH]c3ccccc23)cc1)NO | 29.6 nM (active) | 93.5 nM (active) | 187 nM (active) | 59 nM (active) | 105 nM (active) | 83.3 nM (active) |  | 105 nM (active) | 296 nM (active) | 105 nM (active) | 83.3 nM (active) | 105 nM (active) | 66.2 nM (active) |  | 59 nM (active) | 148 nM (active) | 132 nM (active) | 59 nM (active) | 105 nM (active) | 
8 | Cc1cnn(C)c1C(=O)Nc1cc(Nc2ccc3c(C=Cc4ccccn4)n[nH]c3c2)ccc1F | 4180 nM (active) | 23500 nM (active) | 8330 nM (active) | 4690 nM (active) | 2640 nM (active) |  |  | 14800 nM (active) |  | 20900 nM (active) | 2960 nM (active) | 33200 nM (active) |  |  | 26400 nM (active) | 20900 nM (active) | 29600 nM (active) | 4690 nM (active) |  | 
9 | CN1CCCN(C(=O)c2cccc(-c3ccc(C=C4C(=O)Nc5ccc(Cl)cc54)o3)c2)CC1 | 7430 nM (active) | 18700 nM (active) | 26400 nM (active) | 8330 nM (active) | 3320 nM (active) | 23500 nM (active) | 7430 nM (active) | 20900 nM (active) |  | 14800 nM (active) | 7430 nM (active) | 18700 nM (active) | 8330 nM (active) | 4180 nM (active) | 5900 nM (active) |  |  | 6620 nM (active) | 16600 nM (active) | 
10 | N#Cc1c(NC(=O)c2cccc3ccccc23)sc2c1CCCC2 | 296 nM (active) | 2640 nM (active) | 418 nM (active) | 743 nM (active) | 20.9 nM (active) | 526 nM (active) | 526 nM (active) | 2350 nM (active) |  | 1050 nM (active) | 332 nM (active) | 3320 nM (active) | 5260 nM (active) |  | 743 nM (active) |  | 469 nM (active) | 296 nM (active) | 296 nM (active) | 
